# In PubChem BioAssay AID1276 (Columbia University Molecular Screening Center, 2008):
# The campaign covered roughly 190,000 compounds. About 2,000 (1.1%) were called active.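 The calls were made as follows: active = activation above a set limit, based on mean plus 3 SD of controls (cut at about 140% in these data); inconclusive = one replicate above the limit, the other below; inactive = the rest.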 For the sample, actives were picked, then their nearest neighbours and some compounds at random.
# Test: APP 5'UTR reporter signal increase – luciferase, SH-SY5Y cells, primary screen (AID 1276)
# Conditions: SH-SY5Y APP 5'UTR luciferase reporter, luminescence; at 2 µM; hits give high values; zero percent = DMSO vehicle wells
row,Structure (SMILES),activation
1,Cc1ccc(NC(=O)CSc2nc(CSc3ccc(C)cc3)cc(=O)[nH]2)cc1,7.62% (inactive)
2,Cc1cccc(-n2c(C)cc(/C=N/NC(N)=S)c2C)c1,-0.81% (inactive)
3,Cc1ncc(CC(=O)n2cc(C(=O)c3cc(Cl)ccc3O)cn2)s1,6.84% (inactive)
4,COc1ccccc1/C=N\Nc1cc(C)nc(-n2nc(C)cc2C)n1,-3.23% (inactive)
5,COC(=O)c1sc(NC(=O)c2ccc(OC)cc2OC)nc1C,137% (active)
6,COc1ccc(-c2[nH]nc(-c3ccccc3)c2-c2nc3ccccc3[nH]2)cc1,-4.36% (inactive)
7,C/C(=N\Nc1nc2ccccc2[nH]1)c1cccs1,150% (active)
8,O=C(Nc1ccc2c(c1)CCC2)c1ccc(Br)s1,208% (active)
9,COc1ccc(-c2nnc3ccc(SCc4ccccc4)nn23)cc1,-7.22% (inactive)
10,N=C1C(c2nc3ccccc3s2)=C(O)CN1NC(=O)c1ccc([N+](=O)[O-])cc1,150% (active)
11,O=C(Nc1ccccc1)c1ccc2c(c1)OCO2,-58.8% (inactive)
12,Cc1cccc(/C(N)=N/OC(=O)c2ccccc2Cl)c1,206% (active)
13,Cc1cccc(OCCC(=O)Nc2cc(S(=O)(=O)N3CCCCC3)ccc2N2CCOCC2)c1,11.1% (inactive)
14,COc1ccc(Nc2nc(-c3ccccc3)cs2)cc1,148% (active)
15,COc1cc(SC)ccc1C(=O)Nc1nc(C)cs1,57.9% (inactive)
16,Nc1nc(NCCCN2CCOCC2)nc(Nc2ccccc2)c1[N+](=O)[O-],-12.2% (inactive)
17,O=C(Nc1ccn(Cc2ccc(F)cc2)n1)c1ccncc1,-11.3% (inactive)
18,CCN(CC)CCn1c(/N=C/c2cc(Br)ccc2O)nc2ccccc21,-4.24% (inactive)
19,Cc1cccc(OC(=O)c2sc3ncn(C)c(=O)c3c2C)c1,62.6% (inactive)
20,COCCNc1nc2nonc2nc1N1CCCC1c1nccs1 (stereo not given),2.4% (inactive)
21,CN(C(=O)CSc1nncc2ccccc12)C1CCCCC1,56.8% (inactive)
22,COc1ccc(-c2csc(-c3cccs3)n2)cc1OC,172% (active)
23,O=C(c1cnn2ccccc12)N1CCc2ccccc21,145% (active)
24,COc1ccc(C(=O)CSc2nnc(-c3ccco3)o2)cc1,22.7% (inactive)
25,Cc1cccc(-n2c(O)c(C=Nc3ccccc3N)c(=O)[nH]c2=O)c1,148% (active)
26,CCOc1ccc2nc(SC(CC)C(=O)Nc3cc(C)on3)sc2c1 (stereo not given),1.9% (inactive)
27,CC(CC(=O)O)CC(=O)NNC(=O)c1cccc(Br)c1 (stereo not given),7.74% (inactive)

row,Structure (SMILES),activation
1,CCC1(C(=O)c2ccccc2)C(c2cccc([N+](=O)[O-])c2)C1(C(=O)OC)C(=O)OC (stereo not given),-17.3% (inactive)
2,CCN1CCC(=NNC(=O)c2ccc(C)c([N+](=O)[O-])c2)CC1,-0.15% (inactive)
3,Clc1ccc(Nc2nc(-c3cccs3)cs2)nc1,135% (active)
4,COc1ccc(Nc2ncc(F)c(N3CCOCC3)n2)cc1,153% (active)
5,O=C(c1cccc(N2CCCC2=O)c1)N1CCOCC1,10.7% (inactive)
6,CC(=O)c1ccc(S(=O)(=O)Nc2ccc(C(=O)NCC(c3ccccc3)N(C)C)cc2)cc1 (stereo not given),-1.54% (inactive)
7,Cc1noc(C)c1/C=N/Nc1ccc2ccccc2n1,169% (active)
8,Cc1ccc(-c2csc(NNC(=O)c3ccccc3)n2)cc1,3.5% (inactive)
9,O=C(O)c1ccc2c(c1)C(=O)N(NC(=O)c1ccc(O)cc1)C2=O,-2.99% (inactive)
10,CC(=O)NCCc1nc2cc(NC(=O)c3ccccc3)ccc2n1C,55.4% (inactive)
11,O=C(C1CCCO1)N(c1ccc(F)cc1)C1C=CS(=O)(=O)C1 (stereo not given),5.93% (inactive)
12,COc1ccc(CCNc2nc(-c3cccc(NC(C)=O)c3)cs2)cc1OC,13% (inactive)
13,COc1ccc(Cc2nnc(N/N=C/c3ccccc3O)[nH]c2=O)cc1OC,-85.9% (inactive)
14,COc1c(Cl)cc(C(=O)Nc2ccc(Cl)cn2)cc1Cl,34.7% (inactive)
15,Cc1cc(C)nc(N2CCC(C(=O)Nc3ccc4c(c3)OCCO4)CC2)n1,2.98% (inactive)
16,CCN(CC)CCNC(=O)c1ccc(NS(=O)(=O)c2ccc3c(c2)OCCO3)cc1,12.6% (inactive)
17,O=C(NCc1nnc(SCC(=O)N2CCCc3ccccc32)o1)c1ccccc1F,-9.96% (inactive)
18,CCc1nc2ccccc2c(C(=O)OC2CCCCC2=O)c1C (stereo not given),2.83% (inactive)
19,CCOCCCN(C(=O)Cn1nnc(-c2ccc(OC)c(OC)c2)n1)C(CC)C(=O)NC1CCCC1 (stereo not given),7.01% (inactive)
20,NS(=O)(=O)c1ccc(NC(=O)COC(=O)C2(c3ccc(F)cc3)CCCC2)cc1,5.99% (inactive)
21,CCc1ccc(NC(=O)N2CCN(c3ccccc3)CC2)cc1,1.57% (inactive)
22,CSc1ncccc1C(=O)Nc1nc2ccc(F)cc2s1,52.4% (inactive)
23,Cc1cc(C)c2nc(SCC(=O)N(C)C3CCS(=O)(=O)C3)cc(C)c2c1 (stereo not given),11.6% (inactive)
24,COc1cccc(/C(C)=N/Nc2ncc(Cl)cc2Cl)c1,24.9% (inactive)
25,CN1CCN(/N=C2/C(=O)Nc3ccc([N+](=O)[O-])cc32)CC1,13.5% (inactive)
26,Cc1nonc1NC(=O)CSc1nc2ccccc2cc1C#N,15.1% (inactive)
27,O=C(Nc1ccc(F)cc1)N1CCCC(c2nc3c(nnn3Cc3ccccc3Cl)c(=O)[nH]2)C1 (stereo not given),-4.96% (inactive)

row,Structure (SMILES),activation
1,COc1cc(Cl)c(C)cc1NC(=O)[C@@H]1CCCN1C(=O)c1cccs1,-25.6% (inactive)
2,O=C(Nc1cccc(Cl)c1)c1cc([N+](=O)[O-])ccc1N1CCN(CCO)CC1,-1.04% (inactive)
3,O=C(CSc1nnc(SCc2ccc(Cl)cc2)s1)N/N=C/c1ccccc1Cl,-2.73% (inactive)
4,COc1cc(OC)c(-n2cc(-c3ccc(Cl)cc3)[nH]c2=O)cc1Cl,-7.27% (inactive)
5,Cc1ccc(-c2nc3ccccc3[nH]2)cc1NC(=O)c1sc2ccccc2c1Cl,-3.21% (inactive)
6,Cc1cnc(C(=O)N2CCCC(C(=O)c3ccc(C(F)(F)F)cc3)C2)cn1 (stereo not given),23% (inactive)
7,COc1ccc(OC)c(/C=C/C(=O)OCC(=O)Nc2ccc3c(c2)OCCO3)c1,-19.2% (inactive)
8,O=C(NCCC1=CCCCC1)c1ccc(Cl)c([N+](=O)[O-])c1,8.77% (inactive)
9,CCS(=O)(=O)c1ccc2oc(SCC(=O)N3c4ccccc4CC3C)nc2c1 (stereo not given),12.2% (inactive)
10,c1ccc(-c2[nH]ncc2-c2nc3ccccc3[nH]2)cc1,-1.2% (inactive)
11,O=[N+]([O-])c1ccc2oc(-c3cccc(O)c3)nc2c1,184% (active)
12,CC1Cc2ccccc2N1C(=O)CSc1nnc(C2CC2)n1C (stereo not given),23.3% (inactive)
13,O=C1C2C3C=CC(C3)C2C(=O)N1c1ccc(-c2nc3ccccc3c(=O)o2)cc1 (stereo not given),3.88% (inactive)
14,CCC(=O)NC(=Nc1nc2ccccc2s1)NC(=O)CC,147% (active)
15,O=C(COC(=O)c1ccccc1F)Nc1cc(S(=O)(=O)N2CCOCC2)ccc1N1CCCC1,6.91% (inactive)
16,Cc1nn(-c2ccc([N+](=O)[O-])cc2)c(N)c1-c1ccccc1,152% (active)
17,CCCNS(=O)(=O)c1ccc(CCC(=O)N2CCCC2)cc1,4.45% (inactive)
18,CCc1ccc(-c2nnn(Cc3nc4ccccc4s3)n2)cc1,0.38% (inactive)
19,CC(=O)Nc1ccc(S(=O)(=O)N2CCN(c3ccc([N+](=O)[O-])c(NCCN4CCOCC4)c3)CC2)cc1,-6.4% (inactive)
20,CC(C)C(=O)OCC(=O)Nc1ccc2c(c1)CCC2,5.67% (inactive)
21,Oc1ccc(-c2csc(Nc3cccnc3)n2)cc1,17.7% (inactive)
22,O=[N+]([O-])c1ccccc1N/N=C1\CCc2ccccc21,120% (inactive)
23,Cc1nc(SCC(=O)Nc2cc(C)on2)c2c3c(sc2n1)CCCC3,-10.6% (inactive)
24,O=C(Nc1ccc(NC(=O)c2cccs2)cn1)c1ccco1,148% (active)
25,COCCNc1nc(N)c([N+](=O)[O-])c(NCCO)n1,-12.7% (inactive)
26,CNc1nc(Nc2ccc(C)c(Cl)c2)nc(N)c1[N+](=O)[O-],153% (active)
27,Cc1cccc(C(=O)c2cccc(C)c2)c1,7.97% (inactive)

row,Structure (SMILES),activation
1,CCC(=O)N(Cc1cc2ccccc2[nH]c1=O)c1ccc(OC)cc1,-4.49% (inactive)
2,c1ccc(-n2ncc3c(N4CCCC4)ncnc32)cc1,160% (active)
3,O=C(COC(=O)[C@H](Cc1ccccc1)NC(=O)c1cccs1)Nc1cc(F)ccc1F,12.5% (inactive)
4,Cc1cc(Br)ccc1NC(=O)C1CCCO1 (stereo not given),-29.7% (inactive)
5,COc1cc(/C=N/NC(=O)c2cc(C)n(-c3ccc(F)cc3)c2C)cc(OC)c1O,0.41% (inactive)
6,COc1ccc(C)cc1NC(=O)CSc1nc(SC)ns1,-17.1% (inactive)
7,CCN(CC)C(=O)CSc1ncnc2c1cnn2-c1ccccc1,15.2% (inactive)
8,O=C(Nc1ccn(Cc2ccccc2)n1)c1n[nH]c([N+](=O)[O-])c1Cl,129% (inactive)
9,COc1ccc2nc(Nc3nc4ccc(NC(C)=O)cc4s3)sc2c1,20.2% (inactive)
10,O=C(NNC(=S)NCCCN1CCOCC1)c1ccncc1,1.62% (inactive)
11,COc1cccc(N(Cc2nnc3n2CCCCC3)C(=O)Nc2ccccc2F)c1,3.63% (inactive)
12,C/C(CC(=O)Nc1ccc(Cl)cc1)=N\NC(=O)C(=O)NCCO,6.46% (inactive)
13,N/C(=N\OC(=O)c1cc(-c2ccccc2)nc2ccccc12)c1ccncc1,7.36% (inactive)
14,O=C(Nc1ccccc1)Nc1nc2ccccc2s1,212% (active)
15,CC(C)N1CCC(NC(=O)Nc2ccccc2)CC1,15.8% (inactive)
16,Cc1nn(Cc2ccc(F)cc2)c(C)c1NC(=O)c1cccnc1Cl,10.3% (inactive)
17,C/C(=N/NC(=O)CCc1ccccc1)c1ccco1,10.2% (inactive)
18,Cc1ccc(N=Cc2c(O)n(-c3nccs3)c(=O)c3ccccc23)c(C)c1,11.8% (inactive)
19,COc1ccc(-c2cn3ccsc3n2)cc1,135% (active)
20,COc1ccc(-c2csc(Cc3nc(O)cs3)n2)cc1,157% (active)
21,Cc1ccc(C(=O)N2CCN(S(=O)(=O)N3CCOCC3)CC2)cc1,0.65% (inactive)
22,Cc1ccccc1Nc1nc(N)nc(CSc2ccccc2)n1,159% (active)
23,CSCCC(Nc1nc2ccccc2s1)C(=O)O (stereo not given),-7.07% (inactive)
24,Cc1ccnc(NC(=O)c2ccoc2C)c1,33.5% (inactive)
